From PubChem BioAssay come the findings set out here.

Experiment [1] is described as follows: resazurin metabolic signal in HepG2 cells – cell-based, resazurin fluorescence, 24 h, PK04 Diversity Set, profiling panel (AID 1172). Conditions: HepG2 viability, higher = more signal.
Experiment [2] is described as follows: budding yeast growth changes without added modifier – OD600, strain BY4716, 24 h, basal condition, primary screen (AID 1173). Conditions: S. cerevisiae BY4716 growth, OD600, 24 h; higher = more signal, called active from +8 up or from −8 down.
Experiment [3] in a line: viability profiling in MM1S myeloma cells – cell-based, resazurin fluorescence, basal, 24 h, PK04 Diversity Set, profiling panel (AID 1174). The following applies: higher = more signal, called active from +8 up or from −8 down.
In experiment [4] the target is Dihydroorotate dehydrogenase (quinone), mitochondrial (Plasmodium falciparum (isolate 3D7)) (UniProt Q08210). The experiment can be described thus: inhibition of P. falciparum DHODH – biochemical, C-terminal His tag, absorbance 600 nm, primary screen (AID 1175).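 Note: recombinant parasite enzyme with a five histidine tag at its C terminus.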 The following applies: PfDHODH enzyme, DCIP absorbance 600 nm; higher = more signal, called active from +8 up or from −8 down.

The nature of experiment [5]: inhibition of PAO1 biofilm formation – strain PAO1, LB-PBS medium, absorbance 600 nm, primary screen (AID 1176). The following applies: P. aeruginosa PAO1 growth/biofilm, A600, 12 h; higher = more signal.
Experiment [6] can be described thus: growth modulation of vineyard yeast isolate – strain RM11-1a, OD600, basal, 24 h, primary screen (AID 1177).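 Note: cultures grown under basal conditions with no added stressor.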 The following applies: S. cerevisiae RM11-1a growth, OD600, 24 h; higher = more signal, called active from +8 up or from −8 down.
A short description of experiment [7]: growth of efflux-deficient E. coli DRC39 – strain DRC39, OD650, 24 h, E. coli filamentation inducers, primary screen (AID 1178).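 Note: growth measured as culture turbidity by optical density at 650 nm.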 The following applies: E. coli DRC39 acrAB, higher = more signal, called active from +8 up or from −8 down.
Experiment [8] is described as follows: growth of efflux-deficient E. coli DRC39 – strain DRC39, OD650, 48 h, E. coli filamentation inducers, primary screen (AID 1179).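 Note: screen aims at cell division blockers that make cells filament.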 The following applies: E. coli DRC39 delta-acrAB growth, higher = more signal, called active from +8 up or from −8 down.
A short description of experiment [9]: viability profiling in RPMI8226 myeloma cells – cell-based, resazurin fluorescence, basal, 24 h, PK04 Diversity Set, profiling panel (AID 1180).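 Note: RPMI8826 multiple myeloma cell line at 5000 cells per well.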 Conditions: higher = more signal.
Experiment [10] deals with E3 ubiquitin-protein ligase XIAP (Homo sapiens) (UniProt P98170). Put plainly: small molecules binding XIAP protein – biophysical, small-molecule microarray, fluorescence 635 nm, primary screen (AID 1181).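 Note: score merges 667 nm emission and signal to noise over triplicate slides.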 The following applies: higher = more signal.
Experiment [11] deals with XIP peptide (Xip251-270) binding. Put plainly: XIP fragment 251-270 binding compounds – biochemical, small-molecule microarray, fluorescence 635/667 nm, 0.1 µg/mL protein, primary screen (AID 1182). Conditions: fluorescent protein binding, 635 nm, higher = more signal, called active from +8 up or from −8 down.
The test system of the next experiment is XIP peptide (Xip251-270). The experiment can be described thus: compounds binding XIP fragment 251-270 – biochemical, small-molecule microarray, fluorescence 635/667 nm, 0.5 µg/mL protein, primary screen (AID 1183). Conditions: fluorescence 635 nm, higher = more signal.
Experiment [12] can be described thus: blood-stage malaria parasite viability loss – strain 3D7, DAPI fluorescence, 100 nL, primary screen (AID 1184).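 Note: parasites grown inside human red blood cells in medium with human serum.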 Conditions: P. falciparum 3D7 growth, 3 d, higher = more signal.
Experiment [13] concerns the target Homeobox protein Hox-A13 (Mus musculus) (UniProt Q62424). Put plainly: disruptors of Hoxa13 oligonucleotide interaction – biochemical, fluorescence polarization, labeled oligonucleotide, primary screen (AID 1185). The following applies: Hoxa13:DNA binding, 15 min, higher = more signal, called active from +8 up or from −8 down.
Experiment [14] can be described thus: blockers of DNA damage checkpoint Chk1 activation – imaging, HeLa, hydroxyurea, phospho-Chk1 antibody, percent positive cells, primary screen (AID 1186). The following applies: hydroxyurea-induced phospho-Chk1 immunofluorescence imaging, higher = more signal.
The nature of experiment [15]: blockers of DNA damage checkpoint Chk1 activation – imaging, HeLa, hydroxyurea, phospho-Chk1 nuclear intensity, primary screen (AID 1187). The following applies: hydroxyurea-induced phospho-Chk1 immunofluorescence imaging, higher = more signal.

Where “and” joins values, the source holds several entries; their conditions need not be identical. Equal entries are not always repeated. Calls of active or inactive are those of the source. Unless noted, the rule behind the calls is not given here.

Chain of Homeobox protein Hox-A13 (Mus musculus) (Q62424 whole entry, looked up): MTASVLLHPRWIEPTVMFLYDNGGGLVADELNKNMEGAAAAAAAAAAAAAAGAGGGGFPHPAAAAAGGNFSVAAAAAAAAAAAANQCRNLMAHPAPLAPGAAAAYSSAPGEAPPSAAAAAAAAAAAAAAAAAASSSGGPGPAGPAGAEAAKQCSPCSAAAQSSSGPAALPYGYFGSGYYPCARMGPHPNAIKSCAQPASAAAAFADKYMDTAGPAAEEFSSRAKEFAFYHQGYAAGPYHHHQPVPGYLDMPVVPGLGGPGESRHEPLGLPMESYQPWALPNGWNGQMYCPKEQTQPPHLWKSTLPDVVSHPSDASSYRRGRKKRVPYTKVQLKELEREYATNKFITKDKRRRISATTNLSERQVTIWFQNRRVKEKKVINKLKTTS
Chain of Dihydroorotate dehydrogenase (quinone), mitochondrial (Plasmodium falciparum (isolate 3D7)) (Q08210 whole entry, looked up): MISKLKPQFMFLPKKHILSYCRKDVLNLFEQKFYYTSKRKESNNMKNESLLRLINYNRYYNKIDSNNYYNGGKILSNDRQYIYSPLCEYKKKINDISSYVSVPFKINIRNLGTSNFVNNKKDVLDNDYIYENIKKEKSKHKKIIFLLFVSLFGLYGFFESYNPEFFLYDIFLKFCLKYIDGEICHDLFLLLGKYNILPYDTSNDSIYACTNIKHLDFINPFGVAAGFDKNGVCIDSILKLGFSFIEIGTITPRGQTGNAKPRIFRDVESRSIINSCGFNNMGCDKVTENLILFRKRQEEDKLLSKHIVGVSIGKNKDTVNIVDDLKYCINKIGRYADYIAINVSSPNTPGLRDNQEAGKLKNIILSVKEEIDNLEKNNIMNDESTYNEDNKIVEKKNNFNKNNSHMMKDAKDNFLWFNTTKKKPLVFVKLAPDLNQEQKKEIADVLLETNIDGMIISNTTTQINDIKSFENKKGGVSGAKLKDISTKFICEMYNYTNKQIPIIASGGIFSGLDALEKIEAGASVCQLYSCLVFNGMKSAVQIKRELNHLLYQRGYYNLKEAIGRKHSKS
Chain of E3 ubiquitin-protein ligase XIAP (Homo sapiens) (P98170 whole entry, looked up, the tested form may be a part): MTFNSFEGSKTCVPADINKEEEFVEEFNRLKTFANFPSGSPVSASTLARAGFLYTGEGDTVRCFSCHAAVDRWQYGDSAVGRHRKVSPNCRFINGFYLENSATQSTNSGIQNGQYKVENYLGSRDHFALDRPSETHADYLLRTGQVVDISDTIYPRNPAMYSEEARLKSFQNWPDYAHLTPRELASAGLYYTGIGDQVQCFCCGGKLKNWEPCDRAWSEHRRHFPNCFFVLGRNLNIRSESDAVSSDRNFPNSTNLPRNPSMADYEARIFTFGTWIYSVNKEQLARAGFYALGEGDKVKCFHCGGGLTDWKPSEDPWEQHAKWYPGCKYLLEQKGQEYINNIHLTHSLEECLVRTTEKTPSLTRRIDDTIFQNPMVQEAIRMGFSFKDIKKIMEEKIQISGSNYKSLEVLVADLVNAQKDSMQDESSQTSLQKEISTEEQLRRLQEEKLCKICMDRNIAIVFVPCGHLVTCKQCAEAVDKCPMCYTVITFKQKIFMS

In the case of `C=CC[C@@H](O)c1ccc(O)c2ccccc12`, the z-score is 0.202 and -0.349 in [1]; -17.2 (active) and -17.3 (active) in experiment [2]; -2.06 (inactive) and -2.1 (inactive) in [3]; 1 (inactive) and 1.33 (inactive) in [5]; -0.508 (inactive) and 0.0761 (inactive) in [6]; 1.2 (inactive) and -0.0099 (inactive) in [7]. Also, the z-score was 0.635 (inactive) and -0.379 (inactive) in [8]; -0.947 and -1.55 in experiment [9]; -0.401 and 0.619 in experiment [12]; -2.24 (inactive) in experiment [13]; 0.024 (inactive) and 0.26 (inactive) in [14]; 0.515 (inactive) and 0.183 (inactive) in experiment [15]. Further, the composite z-score in experiment [4] was -2.37 (inactive) and -3.1 (inactive); in experiment [10], 0.205 and 0.0537; in experiment [11] it was 2.01 (inactive) and 0.431 (inactive); in the experiment on XIP peptide (Xip251-270), 0.703 and 0.802.
With `C=CCN(CCCCC)C(=O)C1N(C(C)(C)CO)C(=O)C2C(C(=O)O)C3C=CC21O3` (stereo not given), the z-score in experiment [1] is -0.839 and -0.382; in experiment [2] it was 0.579 (inactive) and -0.295 (inactive); in experiment [3] it was -1.09 (inactive) and -0.64 (inactive); in [5] it was -0.91 (inactive) and -1.08 (inactive); in experiment [6] it was -1.01 (inactive) and -1.15 (inactive); in experiment [7], -0.62 (inactive) and 0.193 (inactive). For the same compound, the z-score in experiment [8] is -0.396 (inactive) and 0.2 (inactive); in experiment [9], -0.725 and -0.827; in experiment [12] it was -0.0999 and 0.86; in [13], -0.598 (inactive) and 0.0686 (inactive); in experiment [14], 0.0341 (inactive) and -0.15 (inactive); in experiment [15] it was 0.436 (inactive) and 0.287 (inactive). The composite z-score in [4] is 0.457 (inactive) and -0.446 (inactive); in experiment [10], -0.0387 and -0.245; in experiment [11] it was -0.53 (inactive) and -1 (inactive); in the experiment with XIP peptide (Xip251-270) it was -0.417 and -1.97.
`C=CCN(CCCC)C(=O)C1N(CCOCCO)C(=O)C2C(C(=O)O)C3C=CC21O3` (stereo not given): the z-score is -0.171 and -0.143 in [1]; 0.492 (inactive) and 1.27 (inactive) in experiment [2]; -0.451 (inactive) and -0.748 (inactive) in experiment [3]; 0.413 (inactive) and 0.261 (inactive) in experiment [5]; -0.119 (inactive) and 0.178 (inactive) in experiment [6]; 0.127 (inactive) and -0.229 (inactive) in experiment [7]. Moreover, the z-score in [8] is -0.11 (inactive) and -0.406 (inactive); in [9], -0.472 and -0.68; in experiment [12], 0.172 and 0.134; in experiment [13] it was -1.14 (inactive) and -0.529 (inactive); in experiment [14], -0.24 (inactive) and 0.924 (inactive); in experiment [15] it was -0.299 (inactive) and 0.869 (inactive). Further, the composite z-score in experiment [4] was 0.457 (inactive) and 0.856 (inactive); in experiment [10], 0.0258 and -0.304; in experiment [11], 0.175 (inactive) and 0.306 (inactive); in the experiment with XIP peptide (Xip251-270), 1.07 and -0.932.
With `C=CCN(CCCC)C(=O)C1N(C(C)(C)CO)C(=O)C2C(C(=O)O)C3C=CC21O3` (stereo not given), the z-score in experiment [1] was 0.043 and 0.688; in [2], 0.709 (inactive) and -0.0821 (inactive); in [3], -0.0251 (inactive) and -0.847 (inactive); in experiment [5], 0.385 (inactive) and 0.0126 (inactive); in experiment [6], -0.902 (inactive) and -1.02 (inactive); in experiment [7] it was 0.378 (inactive) and 0.096 (inactive). Further, the z-score was 0.0298 (inactive) and -0.182 (inactive) in experiment [8]; -0.131 and -0.803 in [9]; 0.102 and 0.116 in experiment [12]; -0.224 (inactive) and -0.0596 (inactive) in [13]; -0.356 (inactive) and 0.83 (inactive) in experiment [14]; -0.0315 (inactive) and 1.16 (inactive) in [15]. The composite z-score in experiment [4] was -1.46 (inactive) and 0.0326 (inactive); in experiment [10], -0.162 and -0.195; in experiment [11], -0.485 (inactive) and -0.807 (inactive); in the experiment on XIP peptide (Xip251-270), 0.214 and -0.185.
Take `C=CCN(Cc1ccccc1)C(=O)C1N(CCCCCCO)C(=O)C2C(C(=O)O)C3C=CC21O3` (stereo not given): the z-score in experiment [1] is -0.29 and 0.875; in experiment [2] it was -0.356 (inactive) and -0.726 (inactive); in [3], -0.231 (inactive) and 0.723 (inactive); in experiment [5], 0.95 (inactive) and 0.441 (inactive); in experiment [6], -0.325 (inactive) and -0.784 (inactive); in [7], 0.0108 (inactive) and 0.14 (inactive). For the same compound, the z-score in experiment [8] is -0.187 (inactive) and -0.172 (inactive); in experiment [9], -0.615 and 0.439; in [12], 0.865 and 1.05; in experiment [13] it was -0.888 (inactive) and 0.0908 (inactive); in experiment [14], 0.909 (inactive) and 0.53 (inactive); in [15], 0.798 (inactive) and 0.751 (inactive). In addition, the composite z-score in experiment [4] was -0.248 (inactive) and -1.43 (inactive); in experiment [10], 0.0898 and -0.395; in [11] it was -0.0934 (inactive) and -0.383 (inactive); in the experiment with XIP peptide (Xip251-270), -0.673 and 0.372.
